# Source: PubChem BioAssay (National Center for Advancing Translational Sciences (NCATS))
# Most compounds without a hit are left out; they make up all but 3.7% or so of the library.
# A549 tox – A549 cytotoxicity, counter-screen for Nrf2 inhibitors; A549 ARE-Fluc cells, CellTiter-Fluor viability, 18-24 h; Potency, µM (highest dose often 46 µM), actives largely listed as inhibitors; hit rate 0.16% among 390,000; AID 504648
#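 A549 ARE-Fluc cells in 5% FBS OPTI-MEM, 5000 cells/well, rested 2 h then exposed to compounds in concentration-response for 18-24 h at 37 °C. Viability by CellTiter-Fluor fluorescence (Ex 405/Em 525) after 30 min; luciferase luminescence (BugLite, 15 min, RT) read afterwards.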
# Nrf2 ARE act – activators of Nrf2 (ARE) signaling. Potency, µM (titrated, usually from 46.1 µM), hits mostly activators. hit rate 0.31% among 410,000. AREc32 ARE-luciferase reporter (MCF7-derived line), luminescence, 24 h; also: nearly all actives have a fitted effect of over 65% in size
#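 AREc32_Fluc, 1000 cells/well, OPTI-MEM + 5% FBS, o/n 37 deg C 5% CO2; 23 nL cpd by pin tool, 24 hr; Steady-Glo 30 min RT, luminescence.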
# Nrf2 inh – inhibitors of Nrf2 signaling. A549 ARE-Fluc reporter, luciferase luminescence, 18-24 h. Potency, µM (top dose mostly 46 µM), usual class: inhibitors. hit rate 2.1% among 360,000; also: nearly all actives have a fitted effect of over 60% in size
#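 A549 ARE_Fluc cells, 5000/well, 5% FBS OPTI-MEM; compounds in dose-response, 18-24 h at 37 °C/5% CO2; CellTiter-Fluor viability read (Ex 405/Em 525), then BugLite luciferase luminescence = Nrf2 activity.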
# ELG1 repair inh – inhibitors of ELG1-dependent DNA repair in HEK293T cells. HEK293T ELG1-luciferase reporter, luminescence, 16 h; DNA damage induced by 5-fluorouridine. hit rate 2.3% among 330,000. Potency, µM (top dose mostly 46.1 µM), most hits filed as inhibitors; also: nearly all actives have a fitted effect of over 55% in size
#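 Reporter activity after DNA damage by 5-fluorouridine is monitored. Compound-treated cells incubate 16 hr at 37 °C, then ONE-Glo is added for 30 min before luminescence reading.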
# A number is an active result; n = inactive; u = inconclusive; x = not tested or not shown; [ ] = another dose, or the depositor's remark. Calls follow the shape of the dose curve; as a rule, active = well fitted curve in the direction sought with a large enough effect; inconclusive = small, poorly fitted or top-dose-only effect, or another doubt; inactive = no such curve, though single readings can be large; an effect the other way counts as inactive or inconclusive.
SMILES,A549 tox,Nrf2 ARE act,Nrf2 inh,ELG1 repair inh
Cc1nn(Cc2c(F)c(F)c(F)c(F)c2F)c(C)c1NC(=O)c1ccc(COc2ccc(Cl)cc2Cl)o1,n,n,16µM,n
CN1CCN(S(=O)(=O)c2ccc(N3CCc4ccccc4C3)nc2)CC1,n,n,n,n
CN(C)Cc1nc2ccccc2c(=O)n1Cc1nc(-c2cc3ccccc3o2)cs1,n,n,u,u
Cc1nn(C)cc1C(C)NC(=O)c1cc(COc2c(F)cccc2F)on1 (stereo not given),n,n,n,n
CC(C)N(C(=O)[C@H]1C[C@H](CC(=O)NCC23CC4CC(CC(C4)C2)C3)C(=O)N2CCc3c([nH]c4ccc(Cl)cc34)[C@]12C)C(C)C,u,n,u,u
CC1CCc2cc(F)ccc2N1C(=O)CSc1nnc2c(n1)[nH]c1ccc(F)cc12 (stereo not given),u,n,21µM,n
Cn1c(=O)n(C)c2cc(NS(=O)(=O)c3ccc(C(C)(C)C)cc3)c(NCc3ccccc3)cc21,u,n,10.3µM,x
CCOC(=O)c1ccc(N2C(=O)C3C(C2=O)C(C(=O)c2ccc(Cl)cc2)N2CCCC32)cc1 (stereo not given),n,14.1µM,n,n
COc1ccc(C(=O)Nc2cccc3cccnc23)cc1OC,u,n,n,u
COc1ccc(/C=N/Nc2ncnc3scc(-c4ccccc4)c23)cc1OC,n,n,u,18µM
O=C(NCCc1nnc2ccc(N3CCCC3)nn12)c1ccccc1,n,n,n,x
CCN(CC)CCCNc1nc2cc(OC)c(OC)cc2c2nc(-c3cccnc3)nn12,u,n,n,n
COc1ccc(S(=O)(=O)n2cnc3cc(C)c(C)cc32)cc1C,n,n,u,u
Cc1sc2ncn3cnnc3c2c1C,n,n,u,u
Cc1cc(C)n(CC(=O)Nc2ccc3c(c2)OCO3)c(=O)c1C#N,n,n,n,n
Cc1ccc2cc(CN(CCCO)S(=O)(=O)c3cccc4nsnc34)c(=O)[nH]c2c1,n,n,n,9.2µM
CCC1=Nc2cc(C(=O)N3CCC(C)CC3)ccc2Sc2ccc(C)cc21,u,n,18.4µM,x
CCN(CC)S(=O)(=O)c1ccc(N2CCOCC2)c(NC(=O)c2ccccc2F)c1,n,n,n,n
Cc1cc(Cl)c(S(=O)(=O)N2CCCCCC2)cc1OCC(=O)NC1CCCCC1,n,n,n,9.2µM
Cc1ccc(S(=O)(=O)NC(=O)C2(C)CCN2C(=O)C2CCCCC2)cc1 (stereo not given),x,n,x,x
Cc1ccc2onc(CC(=O)N3CCN(c4ccc(F)cc4)CC3)c2c1,u,n,16µM,x
CC(C)CCCCCCCCCCCCC(=O)NCC(=O)NC1C(C)OC(Nc2ncnc3nc[nH]c23)C(O)C1O (stereo not given),u,n,0.0366µM,x
COc1ccc(-c2cc3ccccc3oc2=O)cc1NC(=O)c1ccc(Br)o1,n,n,u,u
COc1ccc(C(=O)Nc2ccccc2C(=O)NC(C)C)cc1OC,n,n,n,18.4µM
COc1ccc(C(=O)CC(Nc2ccc([N+](=O)[O-])cc2)c2ccc(Cl)cc2)cc1 (stereo not given),u,n,6.5µM,16µM
SMILES,A549 tox,Nrf2 ARE act,Nrf2 inh,ELG1 repair inh
CCN(CCO)c1ccc(Nc2cc(-c3ccc(-c4ccccc4)cc3)ncn2)cc1,x,n,x,x
CCC(=O)c1ccc(OCC(=O)Nc2nc(-c3cccnc3)cs2)cc1,n,n,n,u
COc1ccc(-c2nc3cc(NC(=O)COc4ccccc4C)ccc3o2)cc1,n,n,n,x
O=C(Nc1ccc(OCC(=O)N2CCOCC2)cc1)c1cncc(Br)c1,n,n,n,9.2µM
COc1ccc(OC)c(C(=O)N(C[C@H]2CC[C@@H]([C@@H]3CC[C@H](CO)O3)O2)C(C(=O)NC(C)(C)C)c2ccc(-c3ccccc3)cc2)c1 (stereo not given in full),u,n,25.9µM,u
Cc1nn(C2CCS(=O)(=O)C2)c(Cl)c1/C=C/C(=O)OCC(=O)c1c[nH]c2ccccc12 (stereo not given),u,n,u,u
CCN(CC)C(=O)c1oc2ccc(S(=O)(=O)N3CCCCCC3)cc2c1C,n,n,u,n
COc1ccc(C2=NN(C(=O)CSc3nnc(C)n3C)C(c3ccco3)C2)cc1 (stereo not given),n,n,n,n
CCOc1ccccc1N1CCN(C(=O)c2ccc(Cl)c(S(=O)(=O)N3CCCCC3)c2)CC1,n,n,u,23µM
O=C(NNC(=O)C(c1ccccc1)c1ccccc1)c1ccccn1,u,n,15µM,n
Cc1ccc(C2=C(c3ccc([N+](=O)[O-])cc3)C(=O)OC2)cc1C,n,n,23.1µM,n
CC(C)(C)C(=O)N1CCN(c2ncnc3scc(-c4ccccc4)c23)CC1,n,n,u,u
COc1cc(CC(=O)Nc2cccc(S(=O)(=O)N(C)c3ccccc3)c2)cc(OC)c1OC,u,n,15µM,9.2µM
